High-throughput results as filed in PubChem BioAssay.
A selection: hits, their analogues and other compounds. The true share with any hit is near 2.4%.
D2 ag-1 – activates the human D2 dopamine receptor | P14416 | DiscoveRx PathHunter D2 beta-arrestin, luminescence, 90 min; 100% = 57 uM dopamine signal | activation, % (no concentration beside the values) | actives 0.084% (n = 360,000); in the data active means activation above about 40%; inconclusive means between about 15% and that limit
Target sequence (P14416 whole entry, looked up): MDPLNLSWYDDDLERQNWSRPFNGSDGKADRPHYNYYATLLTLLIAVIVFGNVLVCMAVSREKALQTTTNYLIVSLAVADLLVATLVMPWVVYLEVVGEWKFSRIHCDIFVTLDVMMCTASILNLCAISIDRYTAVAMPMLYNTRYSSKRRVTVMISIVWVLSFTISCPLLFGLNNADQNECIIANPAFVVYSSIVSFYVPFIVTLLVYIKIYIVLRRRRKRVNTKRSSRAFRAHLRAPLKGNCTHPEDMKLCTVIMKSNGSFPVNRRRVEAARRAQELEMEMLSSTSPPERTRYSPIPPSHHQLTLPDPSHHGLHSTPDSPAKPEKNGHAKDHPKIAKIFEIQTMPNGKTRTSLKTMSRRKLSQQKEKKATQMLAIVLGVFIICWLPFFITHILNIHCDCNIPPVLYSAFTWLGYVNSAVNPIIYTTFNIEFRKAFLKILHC
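Agonist mode: compounds alone added to overnight-plated D2 PathHunter cells for 90 min at 37 C, with 57 uM final dopamine (EC100) defining full response. Beta-arrestin recruitment detected by chemiluminescent reagent, read after 1 h at ambient temperature.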
D2 ag-2 – agonists of human D2 dopamine receptor | AID 485358 | activation, % at 2 µM | actives 0.53% (n = 340,000) | P14416 | HEK293 T-REx D2 cells, calcium flux agonist mode;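 active means activation over 3 SD above normal in the single-dose calcium agonist read, cut at about 30% in these data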; further: 0% is about no effect
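Agonism is scored from calcium flux in a force-coupled, inducible HEK293 cell line expressing D2, read kinetically for 180 s after compound addition against dopamine controls.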
D2 PAM-1 – potentiates the human D2 dopamine receptor allosterically. P14416. DiscoveRx D2 beta-arrestin cells, luminescence, 90 min; 100% = 57 uM dopamine signal. potentiation, % (test concentration not listed). actives 0.23% (n = 360,000). AID 624464; in the data active means potentiation above about 50%; inconclusive means mostly about 30% to 49%
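PathHunter D2 cells, attached overnight at 37 deg C, received compound in DMSO plus dopamine at EC20 (50 nM final) for 90 min at 37 deg C. Beta-arrestin recruitment was read as luminescence after 1 h with detection reagent at ambient temperature.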
D2 PAM-2 – positively modulates the human D2 dopamine receptor allosterically. P14416. HEK293 T-REx D2, calcium flux, EC20 dopamine potentiation. potentiation, % at 10 µM. actives 0.34% (n = 340,000). AID 485347;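 active means potentiation over 3 SD above the plate norm, cut at about 30% in these data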; further: 0% is about no effect
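Tetracycline-induced HEK293 T-REx cells force-coupled to calcium signalling expressed D2; compounds were pin-added after a 10 s baseline, read kinetically 180 s, then an EC20 dopamine challenge followed with a further 180 s calcium read.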
D2 antagonist – antagonists of human D2 dopamine receptor; P14416; HEK293 TREx D2 cells, calcium flux, dopamine EC80; inhibition, % at 10 µM; actives 2% (n = 340,000); in the data active means inhibition above about 30%; inactive means below that, where a call was filed; further: 0% is about no effect
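Tetracycline-induced HEK293 TREx cells expressing D2 receptor forced-coupled to calcium signalling, loaded with no-wash calcium dye. Compounds added and calcium flux read 180 s, then dopamine added at EC80 and read a further 180 s.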
* marks the source's active call; other numbers are inactive results; ? = inconclusive; . = not tested or not shown.

SMILES	D2 ag-1	D2 ag-2	D2 PAM-1	D2 PAM-2	D2 antagonist
COc1ccc2c(CCN)c[nH]c2c1	0	1	-15	-5	8
CN1CC[C@]2(c3cccc(O)c3)Cc3nc4ccccc4cc3C[C@H]2C1	.	-1	.	-7	40*
CSc1ccccc1C(=O)C1CCCN(Cc2ccn[nH]2)C1 (configuration not stated)	-1	22	-3	-20	48*
CCC1(OC(=O)c2ccccc2)CC(C)N(C)CC1C (configuration not stated)	-1	2	-11	-11	-17
CN1C[C@H](CNC(=O)OCc2ccccc2)C[C@@H]2c3cccc4c3c(cn4C)C[C@H]21	3	11	-26	-28	78*
COc1ccccc1CCNCc1cccc(C(F)(F)F)c1	-2	0	-1	7	6
COC1CC2C=C(C)C=CC=CC(=O)NC(c3ccccc3)CC=CCCC(O)CC(=O)C2=C1O (configuration not stated)	2	.	-17	.	.
Cc1nn(CC(C)C)c(Cl)c1C(=O)NC1CCCC1	-2	.	-8	.	.
Cc1ccsc1C(=O)C1CCCN(Cc2cccc(OCCO)c2)C1 (configuration not stated)	-1	0	-17	-23	52*
CN1/C(=C\C=C\C2=[N+](C)c3ccc4ccccc4c3C2(C)C)C(C)(C)c2ccccc21	.	2	.	27	39*
Cc1ccsc1C(=O)C1CCCN(Cc2c(C)nn(C(C)C)c2C)C1 (configuration not stated)	-2	-1	-12	-18	57*
Cc1cc(NCCN)nc2ccccc12	-6	3	-20	-21	58*
CCCn1cc2c3c(cccc31)C1CC(C)CN(C)C1C2 (configuration not stated)	.	39*	.	-29	87*
O=C1NC(=O)[C@]2(Cc3ccccc3N3CCN(c4ccccc4)CC32)C(=O)N1Cc1ccccc1 (some centres not stated)	?	35*	9	-18	40*
CCOc1ccc(CN2CCCC(C(=O)c3ccccc3OC)C2)cc1 (configuration not stated)	7	0	-21	-24	72*
COC(=O)C1=C(c2ccc(F)cc2OCc2ccccc2)C[C@@H]2CC[C@H]1N2C(=O)NCc1ccc2c(c1)OCO2	-4	0	-6	8	-6
C[C@]1(O)CCC2C3CC[C@H]4C[C@@H](OC(=O)[C@@H](N)CCCCN)CC[C@]4(C)C3CC[C@@]21C (some centres not stated)	-9	.	-13	.	.
O=[N+]([O-])c1ccc(N2CCCCC2)c2ncccc12	-2	0	-8	16	-26
COC(=O)C1=C(c2ccc(-c3ccccc3)c(F)c2)C[C@@H]2CC[C@H]1N2C(=O)NCC1CC1	2	1	-85	-10	-16
Cc1ccnc(-n2c(-c3ccccc3)nc3ccccc3c2=O)c1	0	0	-10	16	33*
Fc1ccc(CN2CCN(c3ccc(Cl)cc3)CC2)cc1	-1	0	-13	-20	-13
CCCCc1ccc(NC(=O)c2cccn(Cc3ccc(Cl)cc3)c2=O)cc1	.	.	.	-3	.
O=C1CC(c2ccc(F)cc2)c2c(c3ccccc3oc2=O)O1 (configuration not stated)	.	.	.	9	.
CC1(C)CN=C(Nc2ccc(F)c(Cl)c2)S1	-9	1	-21	0	1
CCc1nn(CC(=O)N2CCC3(CC2)OCCO3)c(=O)c2cc3ccccc3n12	3	32*	-2	-12	-5
SMILES	D2 ag-1	D2 ag-2	D2 PAM-1	D2 PAM-2	D2 antagonist
CN1CCc2cccc(Cl)c2CC1	-1	1	-32	-18	53*
Cc1cccc(CNCCc2c[nH]c3ccccc23)c1	0	1	-8	-19	47*
Cc1c(NS(=O)(=O)c2ccccc2)ccc([N+](=O)[O-])c1Cl	-5	.	-13	.	.
COC(=O)C1=C(c2cc3ccccc3s2)C[C@@H]2CC[C@H]1N2C(=O)NC1CC1	0	.	-17	.	.
COCCOC(=O)c1c(N)n(Cc2ccccc2)c2nc3ccccc3nc12	-2	-2	13	0	36*
CC1(C)CSC(=NCc2ccccc2)N1	-2	73*	-8	-17	56*
CSCCC(c1nnnn1-c1ccc2c(c1)OCCO2)N1CCC(n2c(=O)[nH]c3ccccc32)CC1 (configuration not stated)	4	.	65*	.	.
COc1ccc(C(C)=O)cc1CN1CC=C(c2ccccc2)CC1	-1	3	-10	-27	78*
COC(=O)C1=C(c2ccc(C(C)=O)cc2)C[C@@H]2CC[C@H]1N2C(=O)N1CCC(O)CC1	-1	0	-6	6	0
CN1C(=O)N(C)C(=O)C2(Cc3cc(NC(=O)c4ccc(F)cc4)ccc3N3CCCC32)C1=O (configuration not stated)	-3	4	-5	12	-12
Cc1ccc(C(C)C)c(OCC#CCN2CCCC2)c1	4	-1	61*	-26	35*
COc1ccc(F)cc1C(=O)C1CCCN(Cc2ccc(O)cc2)C1 (configuration not stated)	-3	0	-14	-22	72*
CCCC12CN3CC(C)(CN(C1)C3c1ccccn1)C2=O (configuration not stated)	.	0	.	6	.
Cc1cccc(-n2c(/C=C/c3cn(C)c4ccccc34)nc3ccccc3c2=O)c1	.	0	.	-4	.
N#CC1(c2ccccc2)CCN(C2CC(=O)N(c3ccc(F)cc3)C2=O)CC1 (configuration not stated)	5	1	-5	31*	-16
Clc1cccc(N2CCNCC2)c1Cl	-1	2	-4	-26	35*
CCC1(c2ccccc2)C(=O)N(C)C(=O)N(C)C1=O	2	1	-6	-15	34*
Cc1ccc(CN2C3CCCC2CC(NC(=S)NCc2ccccc2)C3)cc1 (configuration not stated)	-1	1	-2	-30	104*
COc1ccc(-n2c(-c3ccccc3F)nc3ccccc3c2=O)cc1	-7	.	-4	.	.
Cc1ccc(CN2CCC3CCC(C3)C2)c(O)c1 (configuration not stated)	-4	.	-4	.	.
Cc1nnc(NC(=O)c2cccn(Cc3cccc([N+](=O)[O-])c3)c2=O)s1	.	-1	.	13	.
CN1CC[C@@]23CCCC[C@@H]2[C@@H]1Cc1ccc(O)cc13	-5	.	2	.	.
Cc1ccsc1C(=O)C1CCCN(Cc2cccc(-n3cccn3)c2)C1 (configuration not stated)	-5	0	-7	14	-9
CC(/C=C(\C)Nc1ccccc1)=Nc1ccccc1	-4	-1	9	37*	-4
CN1C(=O)N(C)C(=O)C2(Sc3ccccc3C2=O)C1=O	-2	0	-5	-2	-9
COc1ccccc1CN1CCCC(C(=O)c2ccccc2OC)C1 (configuration not stated)	2	0	-25	-16	-7
Cc1ccc(-n2c(/C=C\c3ccc(F)c(F)c3)nc3ccccc3c2=O)c(C)c1	.	.	.	15	.
CCCCn1c(O)c(C(C)=NCCc2c[nH]c3ccccc23)c(=O)[nH]c1=O	0	3	-2	3	-2
COc1ccc(C[C@@H]2c3cc(O)c(OC)cc3CCN2C)cc1O	-1	0	-26	-18	52*
